# Measured values published in the supplement of paper PMC12819154, “High-throughput peptide-centric local stability assay extends protein–ligand identification to membrane proteins, tissues and bacteria” (Nature Structural & Molecular Biology, 2025).
# Key:
# Assay in all cases: log2 fold change of tryptic peptide abundance, ligand vs vehicle (limited proteolysis) (log2 ratio); higher = more trypsin-susceptible (destabilized)
# [1] = target: T1, UniProt P02918; settings: peptide sequence: NSPPQYAGPIR; peptide start residue: 506; ligand concentration: 10 uM; sample: E. coli crude lysate
# T1 sequence (whole entry): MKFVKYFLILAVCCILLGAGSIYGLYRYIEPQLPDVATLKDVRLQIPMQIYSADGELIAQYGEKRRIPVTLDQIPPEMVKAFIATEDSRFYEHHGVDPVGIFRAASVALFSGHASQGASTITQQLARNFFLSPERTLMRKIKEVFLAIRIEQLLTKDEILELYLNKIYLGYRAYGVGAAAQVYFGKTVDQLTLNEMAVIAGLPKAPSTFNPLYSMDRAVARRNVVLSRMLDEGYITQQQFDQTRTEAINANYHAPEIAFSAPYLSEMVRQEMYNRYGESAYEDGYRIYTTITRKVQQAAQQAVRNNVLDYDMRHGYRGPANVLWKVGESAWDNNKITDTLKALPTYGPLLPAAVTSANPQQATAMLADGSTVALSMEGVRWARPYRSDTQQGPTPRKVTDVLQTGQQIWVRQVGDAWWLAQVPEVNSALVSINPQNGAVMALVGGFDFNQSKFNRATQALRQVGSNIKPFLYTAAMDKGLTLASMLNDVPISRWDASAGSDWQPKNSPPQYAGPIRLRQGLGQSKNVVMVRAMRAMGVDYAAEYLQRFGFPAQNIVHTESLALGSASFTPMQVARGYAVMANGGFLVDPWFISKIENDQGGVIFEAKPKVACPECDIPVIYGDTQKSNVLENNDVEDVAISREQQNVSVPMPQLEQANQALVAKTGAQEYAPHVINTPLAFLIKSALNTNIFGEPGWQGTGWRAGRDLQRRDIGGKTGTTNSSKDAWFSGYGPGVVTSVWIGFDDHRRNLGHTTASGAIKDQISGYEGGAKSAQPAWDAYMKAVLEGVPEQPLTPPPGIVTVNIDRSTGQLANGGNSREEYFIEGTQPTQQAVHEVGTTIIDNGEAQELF
# [2] = target: T2, UniProt P02919; settings: peptide sequence: QPNGQVWSPQNDDRR; peptide start residue: 542; ligand concentration: 10 uM; sample: E. coli crude lysate
# T2 sequence (whole entry): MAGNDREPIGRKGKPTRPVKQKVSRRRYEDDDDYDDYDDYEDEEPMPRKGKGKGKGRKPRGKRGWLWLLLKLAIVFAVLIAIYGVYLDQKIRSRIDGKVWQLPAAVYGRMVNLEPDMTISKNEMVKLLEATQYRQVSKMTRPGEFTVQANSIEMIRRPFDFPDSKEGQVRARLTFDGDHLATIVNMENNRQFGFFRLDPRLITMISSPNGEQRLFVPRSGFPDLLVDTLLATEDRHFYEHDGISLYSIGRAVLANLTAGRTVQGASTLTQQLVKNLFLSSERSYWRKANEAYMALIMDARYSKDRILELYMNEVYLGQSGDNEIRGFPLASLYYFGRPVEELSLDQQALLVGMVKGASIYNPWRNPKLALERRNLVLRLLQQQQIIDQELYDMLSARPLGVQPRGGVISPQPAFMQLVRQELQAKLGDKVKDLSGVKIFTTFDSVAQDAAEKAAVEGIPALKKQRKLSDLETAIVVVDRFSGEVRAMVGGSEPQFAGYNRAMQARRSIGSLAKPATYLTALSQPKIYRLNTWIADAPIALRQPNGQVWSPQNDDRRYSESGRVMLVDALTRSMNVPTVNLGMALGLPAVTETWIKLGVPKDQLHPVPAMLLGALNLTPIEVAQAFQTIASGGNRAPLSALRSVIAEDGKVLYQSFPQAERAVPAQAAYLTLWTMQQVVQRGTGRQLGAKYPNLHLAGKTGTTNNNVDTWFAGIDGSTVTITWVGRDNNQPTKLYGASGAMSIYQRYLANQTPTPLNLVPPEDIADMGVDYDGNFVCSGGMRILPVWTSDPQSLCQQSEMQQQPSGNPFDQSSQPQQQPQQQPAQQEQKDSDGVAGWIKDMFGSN
# [3] = target: UniProt P24228; settings: peptide sequence: AGLHQAGVDGK; peptide start residue: 403; ligand concentration: 10 uM; sample: E. coli crude lysate
# [4] = target: T3, UniProt P77754; settings: peptide sequence: DLNLTDAQK; peptide start residue: 54; ligand concentration: 10 uM; sample: E. coli crude lysate
# T3 sequence (whole entry): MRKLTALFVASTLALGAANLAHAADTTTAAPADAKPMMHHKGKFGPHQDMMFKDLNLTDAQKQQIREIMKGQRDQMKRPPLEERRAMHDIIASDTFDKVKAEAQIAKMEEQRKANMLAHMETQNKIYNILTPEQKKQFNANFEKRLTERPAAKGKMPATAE
# UniProt P24228, sequence (P24228 whole entry): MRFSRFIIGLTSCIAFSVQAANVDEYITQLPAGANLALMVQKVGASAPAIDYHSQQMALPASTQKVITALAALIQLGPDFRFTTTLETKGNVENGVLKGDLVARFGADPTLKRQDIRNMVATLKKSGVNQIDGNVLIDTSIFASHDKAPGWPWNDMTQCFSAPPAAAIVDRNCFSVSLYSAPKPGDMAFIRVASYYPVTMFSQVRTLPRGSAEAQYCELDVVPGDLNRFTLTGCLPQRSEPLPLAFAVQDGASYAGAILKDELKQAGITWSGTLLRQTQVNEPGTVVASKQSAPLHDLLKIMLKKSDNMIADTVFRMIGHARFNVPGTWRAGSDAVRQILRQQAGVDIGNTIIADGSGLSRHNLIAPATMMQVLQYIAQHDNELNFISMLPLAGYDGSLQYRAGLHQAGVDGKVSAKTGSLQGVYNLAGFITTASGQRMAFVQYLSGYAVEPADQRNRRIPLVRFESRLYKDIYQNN
compound,measurement,setting,value
CC1(C)S[C@@H]2[C@H](NC(=O)[C@H](N)c3ccccc3)C(=O)N2[C@H]1C(=O)O [ampicillin],log2 fold change,[1],-1.56
same,log2 fold change,[2],1.86
same,log2 fold change,[3],-3.07
same,log2 fold change,[4],-0.675
